Measurements published in PubChem BioAssay (Tox21).
Values joined by “and” are separate entries in the source; they are usually repeats but may differ in a detail not shown here. Identical values can stand only once. Records with an inconclusive call do not appear. Where a call stands in place of a potency, no number is given. Some compounds were tested as several samples or in several runs, with calls that do not always agree. Active and inactive are the calls of the source. Unless noted, the call rests on the fitted dose curve; in most records, active means well fitted curve in the direction sought with a large enough effect in the repeat runs; inconclusive means weak or mixed curves; inactive means no such curve, though single readings can be large; an effect the other way counts as inactive or inconclusive.

Assays:
[1] = target: Thyrotropin receptor (Homo sapiens) (UniProt P16473); assay: qHTS assay to identify small molecule antagonists of the thyroid stimulating hormone receptor (TSHR) signaling pathway (AID 1259385; calls by dose curve; further: nearly all actives have a fitted effect of over 20% in size)
Summary of the method: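 TSHR-HEK293 cells were plated and held 18 h at 37C/5% CO2, then given compound plus Ro20-1724 and stimulated with TSH at 1.5 ng/mL final. After 30 min at room temperature, cAMP was detected with cAMP-d2/anti-cAMP-cryptate (1 h) by fluorescence.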

[2] = qHTS assay to identify small molecule agonists of the estrogen receptor alpha (ER-alpha) signaling pathway in the presence of an antagonist - cell viability counter screen (AID 1259386);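 further: series mostly up to about 92 µM; cells exposed to compounds for 22 h at 37 °C before the viability read; nearly all actives have a fitted effect of over 30% in size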
Summary of the method: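 Steps: 5-day stripped-FBS culture; seed and incubate 24hr; add ICI-182,780 (10.0nM final); pin 15-point compound titration; incubate 22hr at 37C; add CellTiter-Fluor at 21hr; read fluorescence.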

[3] = target: Progesterone receptor (Homo sapiens) (UniProt P06401); assay: qHTS assay to identify small molecule agonists of the progesterone receptor (PR) signaling pathway (AID 1346784; calls by dose curve; further: nearly all actives have a fitted effect of over 30% in size)
Summary of the method: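 PR-UAS-bla HEK 293T cells (beta-lactamase reporter under UAS) in 2% charcoal-stripped FBS, dosed with 23 nL compound after 6 hr, incubated 16hr at 37C. LiveBLAzer B/G FRET substrate added, fluorescence read after 2 hours.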

[4] = target: Progesterone receptor (Homo sapiens) (UniProt P06401); assay: qHTS assay to identify small molecule antagonists of the progesterone receptor (PR) signaling pathway (AID 1346795; active means well fitted inhibition curve with a large enough effect in the signal ratio in the repeat runs, not every such curve was filed as active; the % refers to the signal ratio)
Summary of the method: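 PR-UAS-bla HEK293T cells with beta-lactamase reporter under UAS control, in 2% charcoal-stripped FBS, treated with compounds plus 1 nM promegestone (R5020, final) for 16 hr at 37C. Read-out: FRET beta-lactamase substrate fluorescence after 2 hr at room temperature.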

[5] = qHTS assay to identify small molecule antagonists of the progesterone receptor (PR) signaling pathway - cell viability counter screen (AID 1346798); further: series mostly up to about 92 µM; nearly all actives have a fitted effect of over 50% in size
Summary of the method: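 PR-UAS-bla HEK293T cells, 3,000/well in 2% charcoal-stripped FBS medium, dosed with compounds plus R5020 agonist and incubated 16 h at 37C. Viability then measured in the same wells by CellTiter-Glo luminescence after 30 min at RT.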

[6] = qHTS assay to identify small molecule agonists of the progesterone receptor (PR) signaling pathway - cell viability counter screen (AID 1346799; calls by dose curve; further: nearly all actives have a fitted effect of over 45% in size)
Summary of the method: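 Counter screen in the PR-UAS-bla HEK293T wells (2% charcoal-stripped FBS, 16 h compound exposure at 37 C) after the bla read. CellTiter-Glo added, 30 min at room temperature, luminescence read as cell viability.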

[7] = qHTS assay to identify small molecule antagonists of the TGF-beta/Smad signaling pathway - cell viability counter screen (AID 1346824); further: nearly all actives have a fitted effect of over 50% in size
Summary of the method: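 SBE-bla HEK 293T cells were plated overnight at 37 C, then given compounds in DMSO plus TGF-beta1 (added as 0.25 ng/mL solution) for 5 hr. After the bla read, CellTiter-Glo was added to the same wells and luminescence read after 30 min at room temperature.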

[8] = qHTS assay to identify small molecule agonists of the TGF-beta/Smad signaling pathway - cell viability counter screen (AID 1346829); further: nearly all actives have a fitted effect of over 45% in size; further: potency means the concentration at half of the fitted maximal effect
Summary of the method: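 SBE-bla HEK 293T cells plated overnight, compound exposure 5 hr at 37 C. Viability read in the same wells by CellTiter-Glo luminescence after 30 min at room temperature, following the beta-lactamase read.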

[9] = qHTS assay to identify small molecule agonists of the TGF-beta/Smad signaling pathway (AID 1346859; active means well fitted activation curve with a large enough effect in the signal ratio in the repeat runs, not every such curve was filed as active; the % refers to the signal ratio; further: series mostly up to about 77 µM)
Summary of the method: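 SBE-bla HEK293T cells plated overnight, then compound exposure for 5 h at 37 C. Beta-lactamase reporter read with LiveBLAzer B/G FRET substrate after 2 h at room temperature, fluorescence at 405 nm excitation, 460/530 nm emission.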

[10] = target: Thyrotropin-releasing hormone receptor (Homo sapiens) (UniProt P34981); assay: qHTS assay to identify small molecule antagonists of the thyrotropin-releasing hormone receptor (TRHR) signaling pathway (AID 1346877; active means well fitted inhibition curve with a large enough effect in the repeat runs, not every such curve was filed as active; further: series mostly up to about 51 µM)
Summary of the method: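 Human TRHR in HEK293 cells; inhibition of the intracellular calcium rise triggered by 1 nM TRH was followed by fluorescence over 3 min. Compounds were run at 15 concentrations, three replicates each.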

[11] = Human pregnane X receptor (PXR) small molecule agonists, qHTS cell viability counter screen (AID 1346977); further: nearly all actives have a fitted effect of over 50% in size; further: potency means the concentration at half of the fitted maximal effect
Summary of the method: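 PXR-Luc HepG2 cells (2,000/well, 5% charcoal-stripped FBS) preincubated 5 hr, then exposed to compounds 24 hr at 37 C. Viability read in the same wells by CellTiter-Fluor fluorescence, reagent added at 23 hr, 1 hr incubation.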

[12] = Caspase-3/7 induction in HepG2 cells by small molecules, qHTS assay (AID 1346978); further: nearly all actives have a fitted effect of over 15% in size; further: potency means the concentration at half of the fitted maximal effect
Summary of the method: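 Wild-type HepG2 cells (2,000/well) were settled 5 h at 37 C, 5% CO2, then exposed to compounds in DMSO for 17 h. Caspase-3/7 activity was read by luminescence 30 min after adding Caspase-Glo 3/7 reagent at room temperature.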

[13] = Caspase-3/7 induction in CHO-K1 cells by small molecules, qHTS cell viability counter screen (AID 1346979); further: nearly all actives have a fitted effect of over 35% in size; further: potency means the concentration at half of the fitted maximal effect
Summary of the method: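 Wild-type CHO-K1 cells (1,500/well) treated with compound after 5 h plating; after 16 h at 37C, viability read as CellTiter-Fluor fluorescence following 1 h reagent incubation, in the same wells as the caspase read.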

[14] = Caspase-3/7 induction in CHO-K1 cells by small molecules, qHTS assay (AID 1346980); further: nearly all actives have a fitted effect of over 15% in size
Summary of the method: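 Wild-type cells were seeded at 1,500 per well and settled 5 hr at 37 C, 5% CO2, then exposed to DMSO-dissolved compounds for 17 hr. Caspase-Glo 3/7 reagent was added, and luminescence was read after 30min at room temperature.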

[15] = Caspase-3/7 induction in HepG2 cells by small molecules, qHTS cell viability counter screen (AID 1346981); further: series mostly up to about 92 µM; nearly all actives have a fitted effect of over 30% in size
Summary of the method: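 The parent HepG2 line is plated at 2,000 cells per well and rested 5 hr before compound pinning from DMSO stocks. Following a 16-hr treatment at 37 C, a fluorogenic live-cell substrate (CellTiter-Fluor) reports viability after 1 hr.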

[16] = target: Nuclear receptor subfamily 1 group I member 2 (Homo sapiens) (UniProt O75469); assay: Human pregnane X receptor (PXR) small molecule agonists, qHTS assay (AID 1346982); further: nearly all actives have a fitted effect of over 35% in size
Summary of the method: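 After plating in 5% charcoal-stripped FBS and a 5 hr rest, PXR-Luc HepG2 cells received compounds in DMSO. Following 24 hr at 37 C, ONE-Glo was added and light output read.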

[17] = target: Nuclear receptor subfamily 1 group I member 2 (Rattus norvegicus) (UniProt Q9R1A7); assay: Rat pregnane X receptor (rPXR) activation by small molecules, qHTS assay (AID 1346983); settings: rPXR luciferase reporter cells, One-Glo luminescence, 24 h; max activation: stronger effect = higher value; further: nearly all actives have a fitted effect of over 20% in size
Summary of the method: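 Cell-based rPXR luciferase reporter assay, 2,000 cells per well, rested 5hr at 37 C before compound addition in DMSO, then 24 hr at 37 C. One-Glo reagent was added and luminescence read after 30 min at room temperature.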

[18] = target: Nuclear receptor subfamily 1 group I member 2 (Homo sapiens) (UniProt O75469); assay: CYP3A4 induction through human pregnane X receptor (PXR) by small molecules, qHTS assay (AID 1346984); further: nearly all actives have a fitted effect of over 40% in size
Summary of the method: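 Human PXR activation is tracked via CYP3A4 promoter-luciferase in DPX-2 (HepG2) cells. Compounds treat cells for 24hr at 37C, and luminescence is read after One-Glo.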

[19] = target: Nuclear receptor subfamily 1 group I member 2 (Homo sapiens) (UniProt O75469); assay: Human pregnane X receptor (PXR) activation by small molecules, qHTS assay (AID 1346985); further: nearly all actives have a fitted effect of over 40% in size
Summary of the method: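 DPX-2 cells (HepG2 co-transfected with a PXR response element and a CYP3A4-promoter luciferase construct) were seeded at 2,000 per well, rested 5 hr at 37C, then exposed to DMSO-dissolved compounds for 24 hr. Activation was read as luciferase luminescence.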

[20] = target: Thyrotropin-releasing hormone receptor (Homo sapiens) (UniProt P34981); assay: qHTS assay to identify small molecule agonists of the thyrotropin-releasing hormone receptor (TRHR) signaling pathway (AID 1346891; calls by dose curve; further: series mostly up to about 58 µM)
Summary of the method: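 HEK293 cells expressing TRHR plated 18 h at 37 C/5% CO2, calcium dye-loaded 2 h at 37 C, then compound added (agonist mode); kinetic calcium fluorescence read 3 min at 1 s intervals; 15 concentrations in triplicate.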

Nuclear receptor subfamily 1 group I member 2 (Rattus norvegicus), sequence (Q9R1A7 whole entry, looked up): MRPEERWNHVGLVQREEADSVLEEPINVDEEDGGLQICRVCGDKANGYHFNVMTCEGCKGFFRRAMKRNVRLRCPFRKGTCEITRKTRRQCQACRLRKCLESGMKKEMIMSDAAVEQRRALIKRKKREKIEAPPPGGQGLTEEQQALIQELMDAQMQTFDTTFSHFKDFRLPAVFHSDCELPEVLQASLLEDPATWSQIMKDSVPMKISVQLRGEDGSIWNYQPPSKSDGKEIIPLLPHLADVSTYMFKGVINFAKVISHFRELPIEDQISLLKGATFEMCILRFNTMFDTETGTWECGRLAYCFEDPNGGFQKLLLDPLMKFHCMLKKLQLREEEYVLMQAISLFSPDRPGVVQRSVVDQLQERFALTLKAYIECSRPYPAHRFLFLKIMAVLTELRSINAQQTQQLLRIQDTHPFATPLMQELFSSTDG
Progesterone receptor (Homo sapiens), sequence (P06401 whole entry, looked up): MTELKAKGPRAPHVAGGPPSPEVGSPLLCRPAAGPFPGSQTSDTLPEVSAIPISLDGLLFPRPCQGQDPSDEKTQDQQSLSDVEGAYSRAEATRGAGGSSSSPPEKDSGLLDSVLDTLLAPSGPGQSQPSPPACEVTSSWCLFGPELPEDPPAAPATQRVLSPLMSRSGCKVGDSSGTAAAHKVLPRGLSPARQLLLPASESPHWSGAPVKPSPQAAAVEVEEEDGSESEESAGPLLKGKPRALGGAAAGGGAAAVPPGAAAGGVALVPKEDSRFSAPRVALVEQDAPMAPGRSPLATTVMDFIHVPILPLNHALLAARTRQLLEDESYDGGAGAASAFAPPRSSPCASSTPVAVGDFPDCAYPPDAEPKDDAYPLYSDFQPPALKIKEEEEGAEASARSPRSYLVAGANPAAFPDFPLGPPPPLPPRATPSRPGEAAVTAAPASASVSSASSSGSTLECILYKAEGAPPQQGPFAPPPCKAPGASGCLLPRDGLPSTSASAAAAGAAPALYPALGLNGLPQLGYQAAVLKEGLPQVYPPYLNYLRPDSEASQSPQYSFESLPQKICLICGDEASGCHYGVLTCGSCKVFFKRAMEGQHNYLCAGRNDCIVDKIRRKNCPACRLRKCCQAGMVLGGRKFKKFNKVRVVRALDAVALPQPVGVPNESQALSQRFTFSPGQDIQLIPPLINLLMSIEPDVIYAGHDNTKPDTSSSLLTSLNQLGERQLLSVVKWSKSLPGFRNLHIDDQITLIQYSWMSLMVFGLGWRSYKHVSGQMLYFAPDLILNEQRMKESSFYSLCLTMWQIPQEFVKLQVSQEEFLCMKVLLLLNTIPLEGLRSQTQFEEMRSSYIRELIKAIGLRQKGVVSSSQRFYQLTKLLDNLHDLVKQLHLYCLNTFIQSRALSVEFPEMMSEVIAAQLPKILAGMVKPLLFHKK
Nuclear receptor subfamily 1 group I member 2 (Homo sapiens), sequence (O75469 whole entry, looked up): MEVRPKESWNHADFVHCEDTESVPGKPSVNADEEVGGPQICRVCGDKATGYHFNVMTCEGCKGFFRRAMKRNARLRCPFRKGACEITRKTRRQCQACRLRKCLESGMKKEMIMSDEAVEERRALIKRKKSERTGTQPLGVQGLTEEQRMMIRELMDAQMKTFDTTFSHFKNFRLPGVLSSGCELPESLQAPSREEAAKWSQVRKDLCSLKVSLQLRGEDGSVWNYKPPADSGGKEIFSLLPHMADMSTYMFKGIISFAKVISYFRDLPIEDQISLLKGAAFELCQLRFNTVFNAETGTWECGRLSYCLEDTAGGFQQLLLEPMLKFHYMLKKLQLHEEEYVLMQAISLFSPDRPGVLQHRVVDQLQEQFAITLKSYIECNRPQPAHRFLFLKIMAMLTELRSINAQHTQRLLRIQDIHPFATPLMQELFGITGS
Thyrotropin receptor (Homo sapiens), sequence (P16473 whole entry, looked up): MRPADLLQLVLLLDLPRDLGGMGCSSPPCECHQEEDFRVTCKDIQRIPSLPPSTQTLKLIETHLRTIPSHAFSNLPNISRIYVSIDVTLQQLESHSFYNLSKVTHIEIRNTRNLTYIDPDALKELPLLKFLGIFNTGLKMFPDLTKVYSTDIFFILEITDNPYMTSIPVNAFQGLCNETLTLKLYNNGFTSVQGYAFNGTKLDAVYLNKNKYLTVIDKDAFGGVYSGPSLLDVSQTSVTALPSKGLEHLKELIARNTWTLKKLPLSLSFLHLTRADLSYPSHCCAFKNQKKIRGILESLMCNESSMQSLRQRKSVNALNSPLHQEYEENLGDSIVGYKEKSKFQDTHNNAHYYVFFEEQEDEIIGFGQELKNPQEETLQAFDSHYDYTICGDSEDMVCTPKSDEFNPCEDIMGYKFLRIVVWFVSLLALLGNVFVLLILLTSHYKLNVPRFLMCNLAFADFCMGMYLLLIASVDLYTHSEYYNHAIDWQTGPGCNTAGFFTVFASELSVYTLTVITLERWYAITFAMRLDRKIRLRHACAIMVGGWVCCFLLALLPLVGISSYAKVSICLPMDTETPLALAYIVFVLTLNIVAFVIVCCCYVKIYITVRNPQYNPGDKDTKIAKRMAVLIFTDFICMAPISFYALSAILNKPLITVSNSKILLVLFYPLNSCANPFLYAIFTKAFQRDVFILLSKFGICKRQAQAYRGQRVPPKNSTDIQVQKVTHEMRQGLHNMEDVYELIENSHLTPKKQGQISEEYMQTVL
Thyrotropin-releasing hormone receptor (Homo sapiens), sequence (P34981 whole entry, looked up): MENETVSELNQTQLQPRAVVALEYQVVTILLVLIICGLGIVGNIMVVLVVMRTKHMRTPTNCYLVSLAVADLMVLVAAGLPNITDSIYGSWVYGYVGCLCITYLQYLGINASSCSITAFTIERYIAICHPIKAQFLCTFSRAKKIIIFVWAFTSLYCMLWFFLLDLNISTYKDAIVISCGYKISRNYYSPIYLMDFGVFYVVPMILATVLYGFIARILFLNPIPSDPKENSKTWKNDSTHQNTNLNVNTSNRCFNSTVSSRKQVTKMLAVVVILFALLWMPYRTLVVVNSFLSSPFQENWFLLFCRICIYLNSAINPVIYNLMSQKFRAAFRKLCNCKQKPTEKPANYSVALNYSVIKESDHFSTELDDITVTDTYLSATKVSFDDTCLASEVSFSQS

Row | Structure (SMILES) | outcome [1] | Potency [2] | Potency [3] | Potency [4] | Potency [5] | Potency [6] | Potency [7] | Potency [8] | outcome [9] | outcome [10] | Potency [11] | Potency [12] | Potency [13] | Potency [14] | Potency [15] | Potency [16] | max activation [17] | outcome [18] | outcome [19] | Potency [20]
1 | CC(=O)Nc1ccc(C(=O)O)cc1 | inactive | inactive | inactive | inactive | inactive | inactive | inactive | inactive | inactive | inactive | inactive | inactive | inactive | inactive | inactive | inactive | -3.56% (inactive) | inactive | inactive | 
2 | CCCCOCCO | inactive | inactive | inactive | inactive | inactive | inactive | inactive | inactive | inactive | inactive | inactive | inactive | inactive | inactive | inactive | inactive |  |  |  | 
3 | NCCNCCNCCNCCN | inactive | inactive | inactive | inactive | inactive | inactive | inactive | inactive | inactive |  | inactive | inactive | inactive | inactive | inactive | inactive | -4.35% (inactive) | inactive | inactive | 
4 | CCCCCCCCCCCCN | inactive | inactive | inactive | inactive | inactive | inactive |  | inactive and 21.9 µM (active) | inactive | inactive | inactive and 30.6 µM (active) | inactive and 61.1 µM (active) | inactive and 30.6 µM (active) | inactive | inactive | inactive |  |  |  | 
5 | O=S(=O)(O)CCS | inactive | inactive | inactive | inactive |  | inactive | inactive | inactive | inactive | inactive | inactive | inactive | inactive | inactive | inactive | inactive | -3.83% (inactive) | inactive | inactive | inactive
6 | OCCOCCOCCOCCO | inactive | inactive | inactive | inactive | inactive | inactive | inactive | inactive | inactive | inactive | inactive | inactive | inactive | inactive | inactive | inactive |  |  |  | inactive
